The values below come from PubChem BioAssay (NCATS).

The target in assay [1] is Glucocorticoid receptor (Homo sapiens) (UniProt P04150). Kind of assay: GR-GFP Redistribution (AID 450;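 active means compounds whose dose series gives a full or clear partial fitted curve of increased nuclear translocation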; further: potency means the concentration at half of the fitted maximal effect). As to conditions: U2OS GR-GFP nuclear translocation, laser cytometry, 2 h.
For assay [2] the target is unchanged. Kind of assay: GR-EFC Redistribution (AID 451; calls by dose curve; further: potency means the concentration at half of the fitted maximal effect). As to conditions: CHO-K1 GR-EFC translocation, beta-gal luminescence, 2 h. Put shortly: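 CHO-K1 cells stably expressing nuclear-localized β-gal enzyme acceptor and GR fused C-terminally to the enzyme donor fragment; ligand-driven nuclear translocation restores β-gal by complementation. Compounds titrated up to 46 uM final, 2 h at 37 °C; luminescence read.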

The target in assay [3] is Mitogen-activated protein kinase 10 (Mus musculus) (UniProt Q61831). Nature of the assay: JNK3 AlphaScreen Assay (AID 530; active means well fitted curve in either direction with a large enough effect, not every such curve was filed as active;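 further: kinase came from lysate of stimulated human HepG2 cells; on the % scale 0 is the no-effect control and ±100 the full control effect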). As to conditions: JNK3 lysate, c-Jun phosphorylation; series mostly up to 57.1 µM. Put shortly: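 Biotinylated GST-cJun(1-79) served as substrate for JNK3 in HepG2 lysates stimulated with IL-1beta and TNF-alpha. ATP was 10 uM final, pH 7.6. Ser73 phosphorylation was quantified by AlphaScreen (680 nm excitation).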
Background: Bead proximity is the source of the signal in Alpha formats.

Assay [4] concerns the target 3',5'-cyclic-AMP phosphodiesterase 4B (Homo sapiens) (UniProt Q07343). Nature of the assay: qHTS Assay for Inhibitors of PDE-IV (AID 607; active means well fitted activation curve with a large enough effect in the main read-out, with a control signal flat, not every such curve was filed as active; further: % of control where 0% means no effect). As to conditions: HEK293 ACTOne CNG channel cells, membrane potential fluorescence; series mostly up to 22.9 µM. Put shortly: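 Cell-based read-out of cAMP via a modified cyclic nucleotide-gated channel and membrane potential dye (535/590 nm) in HEK293 cells expressing PDE4 endogenously. Compounds tested up to 22.9 uM final; 100 uM RO 20-1724 reference.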
On the technique in general: Quantitative high-throughput screening tests each substance at several concentrations.

Assay [5] addresses Cytochrome P450 2C19 (Homo sapiens) (UniProt P33261). Nature of the assay: qHTS Assay for Inhibitors and Substrates of Cytochrome P450 2C19 (AID 899). Further: potency means the concentration at half of the fitted maximal effect; nearly all actives have a fitted effect of over 60% in size. As to conditions: recombinant CYP2C19, luciferin-H EGE luminescence; series mostly up to 57.1 µM. Put shortly: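 NADPH-dependent conversion of Luciferin-H EGE (10uM, at KM) by 5nM enzyme in 50mM KPO4, 60 min at 37C following 10 min compound preincubation. Stopped with luciferin detection buffer; luminescence read after 20 min.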

Assay [6] concerns the target Ubiquitin carboxyl-terminal hydrolase 1 (Homo sapiens) (UniProt O94782). Kind of assay: Inhibitors of USP1/UAF1: Pilot qHTS (AID 504865).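 Further: rhodamine fluorescence freed from ubiquitin-rhodamine substrate followed over time; top concentration of the series differs between compounds; on the % scale 0 is the no-effect control and ±100 the full control effect; nearly all actives have a fitted effect of over 35% in size.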 As to conditions: purified USP1/UAF1, Ub-rhodamine cleavage fluorescence; series mostly up to 114 µM. Put shortly: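 Deubiquitinase activity followed as kinetic rhodamine fluorescence release from 150 nM Ub-Rho. 1 nM USP1/UAF1 with compound, after 15 min room-temperature preincubation, in HEPES pH 7.8 buffer containing TCEP, EDTA, BSA and Tween-20.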

For assay [7], the target named is DNA dC->dU-editing enzyme APOBEC-3G (Homo sapiens) (UniProt Q9HC16). Kind of assay: qHTS for inhibitors of Vif-A3G interactions: Validation (AID 588379). Further: 0% is about no effect. As to conditions: Vif-A3G protein interaction assay; series mostly up to 46.1 µM. Put shortly: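 Yellow fluorescence (Ex 488, Em 500-530) of Vif-coexpressing HeLa A3G-eYFP cells, scanned by Acumen cytometer, reports blocked A3G degradation. Cells plated at 700/well overnight at 37 deg C before compound addition, then a further overnight compound incubation at 37 deg C.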

The subject of assay [8] is Zika virus NS2B-NS3 protease. Nature of the assay: Primary screen GU AMC qHTS for Zika virus inhibitors (AID 1347154).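 Further: 0% = no-inhibitor control and -100% = no-enzyme control; nearly all actives have a fitted effect of over 70% in size.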 As to conditions: Zika NS2B-NS3 unlinked protease, AMC fluorogenic substrate; series mostly up to 54.1 µM. Put shortly:
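Unlinked Zika NS2B hydrophilic domain/NS3 protease domain noncovalent complex (25 nM final) in 10 mM Tris-HCl pH 8.0, 0.01% Tween 20, with AMC peptide substrate. Fluorescence (ex 340, em 450 nm) change over 15 min, room temperature; percent inhibition fitted to 4-parameter Hill equation.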

Assay [9] in a line: Primary qHTS for small molecule stabilizers of the endoplasmic reticulum resident proteome: Secreted ER Calcium Modulated Protein (SERCaMP) assay (AID 1508630). Further: on the % scale 0 is the no-effect control and ±100 the full control effect. As to conditions: SH-SY5Y GLuc-SERCaMP (Gaussia luciferase released on ER calcium loss) secretion, thapsigargin, luminescence; series mostly up to 38.4 µM. Put shortly:
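The SH-SY5Y reporter protocol was run at 3 concentrations up to 38.3 uM (primary) or 11 concentrations (follow-up): 16 h compound, 100 nM thapsigargin for 4 h, then extracellular luciferase luminescence.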

Assay [10] addresses Cytochrome P450 2C9 (Homo sapiens) (UniProt P11712). Nature of the assay: qHTS Assay for Inhibitors and Substrates of Cytochrome P450 2C9 (AID 883). Further: nearly all actives have a fitted effect of over 60% in size. Further: potency means the concentration at half of the fitted maximal effect. On activity change, negative = inhibition: on the % scale 0 is the no-effect control and ±100 the full control effect. As to conditions: recombinant CYP2C9, luciferin-H luminescence, 60 min; series mostly up to 57.1 µM. Put shortly: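 A luminogenic readout tracked human CYP2C9 (10nM) converting deoxyluciferin (100uM, at KM) in 25mM KPO4 during 60 min at 37C with regenerated NADPH. Values normalized to 57uM sulphaphenazole as complete inhibition.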

The target of assay [11] is Cytochrome P450 1A2 (Homo sapiens) (UniProt P05177). Nature of the assay: p450-cyp1a2 (AID 410; calls by dose curve; further: potency means the concentration at half of the fitted maximal effect). As to conditions: recombinant CYP1A2, luciferin-ME demethylation, luminescence; series mostly up to 57 µM. Put shortly:
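20nM CYP1A2, 100uM Luciferin-ME (=Km), 100mM KPO4; cpd 10 min RT; +NADPH regen, 60 min RT; stop/detect 20 min; luminescence. Normalized to furafylline 57 uM = full inhibition.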

The target of assay [12] is Cytochrome P450 3A4 (Homo sapiens) (UniProt P08684). Nature of the assay: qHTS Assay for Activators of Cytochrome P450 3A4 (AID 885). Further: nearly all actives have a fitted effect of over 65% in size. As to conditions: recombinant CYP3A4, Luciferin-PPXE luminescence, 60 min; series mostly up to 57.1 µM. Put shortly: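 Luminescent readout of luciferin formed from 25 uM Luciferin-PPXE (KM level) by 20 nM CYP3A4 in 200 mM KPO4, with 60 min NADPH-driven reaction at room temperature after 10 min compound exposure. Ketoconazole (57 uM) defined 100% inhibition.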
Chain of Cytochrome P450 3A4 (Homo sapiens) (P08684 whole entry, looked up): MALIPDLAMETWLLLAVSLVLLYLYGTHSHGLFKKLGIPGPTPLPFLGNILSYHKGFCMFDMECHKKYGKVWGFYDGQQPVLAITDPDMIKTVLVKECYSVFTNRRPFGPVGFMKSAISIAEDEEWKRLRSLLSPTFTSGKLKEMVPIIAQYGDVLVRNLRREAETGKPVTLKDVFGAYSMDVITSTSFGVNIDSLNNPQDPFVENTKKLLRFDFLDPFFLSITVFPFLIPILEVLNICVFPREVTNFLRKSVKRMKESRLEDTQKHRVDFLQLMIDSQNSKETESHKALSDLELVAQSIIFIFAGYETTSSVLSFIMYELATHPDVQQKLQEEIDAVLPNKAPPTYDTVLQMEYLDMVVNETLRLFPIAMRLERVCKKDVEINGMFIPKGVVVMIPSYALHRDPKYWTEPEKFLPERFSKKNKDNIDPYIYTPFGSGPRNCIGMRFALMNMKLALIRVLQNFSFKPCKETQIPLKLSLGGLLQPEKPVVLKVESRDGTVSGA

In assay [13] the target is Cytochrome P450 2D6 (Homo sapiens) (UniProt P10635). Kind of assay: qHTS Assay for Inhibitors and Substrates of Cytochrome P450 2D6 (AID 891). Further: potency means the concentration at half of the fitted maximal effect; nearly all actives have a fitted effect of over 60% in size. As to conditions: recombinant CYP2D6, luciferin-ME EGE luminescence; series mostly up to 57.1 µM. Put shortly:
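Luminescent read-out of luciferin formed by 5 nM human CYP2D6 demethylating 30 uM Luciferin-ME EGE (Km level) over 60 min at room temperature after NADPH regeneration addition. Data normalized to full inhibition by 1.43 uM quinidine.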

Assay [14] has as its target Cytochrome P450 3A4 (Homo sapiens) (UniProt P08684). Kind of assay: qHTS Assay for Inhibitors and Substrates of Cytochrome P450 3A4 (AID 884). Further: on the % scale 0 is the no-effect control and ±100 the full control effect; nearly all actives have a fitted effect of over 50% in size. As to conditions: recombinant CYP3A4, Luciferin-PPXE luminescence; series mostly up to 57.1 µM. Put shortly: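 Luminescent readout of luciferin produced by CYP3A4 (20 nM) dealkylation of Luciferin-PPXE, 25 uM (its KM). NADPH-driven reaction ran 60 min at RT after 10 min compound preincubation; data scaled to 57 uM ketoconazole as 100% inhibition.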

The structures appear in SMILES notation. Values without a mark were called inactive. Results filed as inconclusive are left out. Activity calls are given as the source filed them. Unless noted, the call rests on the fitted dose curve; in most records, active means well fitted curve in the direction sought with a large enough effect; inconclusive means small, poorly fitted or top-dose-only effect, or another doubt; inactive means no such curve, though single readings can be large; an effect the other way counts as inactive or inconclusive.

Chain of Cytochrome P450 2D6 (Homo sapiens) (P10635 whole entry, looked up): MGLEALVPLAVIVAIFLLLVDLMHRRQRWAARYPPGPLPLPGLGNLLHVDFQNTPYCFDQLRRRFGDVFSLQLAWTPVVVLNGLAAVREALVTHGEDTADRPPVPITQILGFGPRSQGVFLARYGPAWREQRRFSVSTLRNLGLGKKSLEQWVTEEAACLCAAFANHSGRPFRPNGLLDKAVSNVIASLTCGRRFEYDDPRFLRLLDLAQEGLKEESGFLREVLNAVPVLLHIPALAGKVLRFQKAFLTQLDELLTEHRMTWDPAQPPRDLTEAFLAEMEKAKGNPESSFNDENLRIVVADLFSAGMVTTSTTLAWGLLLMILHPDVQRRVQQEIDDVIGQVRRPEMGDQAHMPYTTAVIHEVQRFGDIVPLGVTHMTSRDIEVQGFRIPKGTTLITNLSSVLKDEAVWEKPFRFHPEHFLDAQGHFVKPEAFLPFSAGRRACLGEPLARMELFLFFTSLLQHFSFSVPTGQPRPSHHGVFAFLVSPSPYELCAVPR
Chain of Cytochrome P450 2C9 (Homo sapiens) (P11712 whole entry, looked up): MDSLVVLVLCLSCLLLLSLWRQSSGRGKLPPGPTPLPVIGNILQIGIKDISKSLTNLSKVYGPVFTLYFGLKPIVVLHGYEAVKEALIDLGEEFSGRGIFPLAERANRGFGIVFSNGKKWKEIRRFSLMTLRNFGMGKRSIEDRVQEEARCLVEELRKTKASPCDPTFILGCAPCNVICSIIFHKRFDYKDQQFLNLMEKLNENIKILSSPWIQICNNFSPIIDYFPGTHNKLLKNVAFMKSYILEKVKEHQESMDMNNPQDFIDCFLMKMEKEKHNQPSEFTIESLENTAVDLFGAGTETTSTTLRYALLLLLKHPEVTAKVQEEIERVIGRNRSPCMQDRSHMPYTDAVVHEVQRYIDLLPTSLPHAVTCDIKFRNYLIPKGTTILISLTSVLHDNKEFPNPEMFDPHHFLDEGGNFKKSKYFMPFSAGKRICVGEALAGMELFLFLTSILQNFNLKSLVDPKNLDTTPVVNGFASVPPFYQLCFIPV
Chain of Ubiquitin carboxyl-terminal hydrolase 1 (Homo sapiens) (O94782 whole entry, looked up): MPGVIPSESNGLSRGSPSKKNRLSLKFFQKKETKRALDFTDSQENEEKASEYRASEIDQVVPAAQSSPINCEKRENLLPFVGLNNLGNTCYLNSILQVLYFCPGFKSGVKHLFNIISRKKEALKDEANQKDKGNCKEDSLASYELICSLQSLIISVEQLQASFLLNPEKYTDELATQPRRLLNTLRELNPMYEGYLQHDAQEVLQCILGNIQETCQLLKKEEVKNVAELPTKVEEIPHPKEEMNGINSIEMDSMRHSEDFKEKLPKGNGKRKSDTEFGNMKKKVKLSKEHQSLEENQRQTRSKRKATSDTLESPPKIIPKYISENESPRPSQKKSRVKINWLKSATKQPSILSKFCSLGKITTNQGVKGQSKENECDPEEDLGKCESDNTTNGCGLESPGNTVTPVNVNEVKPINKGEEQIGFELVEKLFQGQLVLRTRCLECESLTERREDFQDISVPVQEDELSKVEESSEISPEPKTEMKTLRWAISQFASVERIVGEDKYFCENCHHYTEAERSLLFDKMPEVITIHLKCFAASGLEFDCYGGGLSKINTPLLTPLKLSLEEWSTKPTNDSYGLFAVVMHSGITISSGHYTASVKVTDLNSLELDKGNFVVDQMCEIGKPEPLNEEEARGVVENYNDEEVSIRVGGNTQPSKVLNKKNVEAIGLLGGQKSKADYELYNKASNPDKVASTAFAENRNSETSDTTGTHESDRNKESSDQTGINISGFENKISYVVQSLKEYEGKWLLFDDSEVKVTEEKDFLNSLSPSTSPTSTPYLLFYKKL
Chain of Cytochrome P450 1A2 (Homo sapiens) (P05177 whole entry, looked up): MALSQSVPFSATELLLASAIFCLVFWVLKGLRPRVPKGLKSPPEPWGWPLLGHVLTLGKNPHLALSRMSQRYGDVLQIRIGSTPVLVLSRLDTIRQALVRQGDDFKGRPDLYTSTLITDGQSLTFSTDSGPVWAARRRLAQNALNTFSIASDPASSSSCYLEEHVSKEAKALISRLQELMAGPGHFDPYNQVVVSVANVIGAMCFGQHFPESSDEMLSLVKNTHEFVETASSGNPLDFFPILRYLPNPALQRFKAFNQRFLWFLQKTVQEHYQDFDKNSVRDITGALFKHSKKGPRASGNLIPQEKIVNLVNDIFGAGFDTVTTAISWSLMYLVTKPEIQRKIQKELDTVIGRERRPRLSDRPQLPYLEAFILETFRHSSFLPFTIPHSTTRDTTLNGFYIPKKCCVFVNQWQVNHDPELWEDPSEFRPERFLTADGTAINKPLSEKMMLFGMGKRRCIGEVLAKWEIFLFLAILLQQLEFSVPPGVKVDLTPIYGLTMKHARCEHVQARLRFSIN
Chain of 3',5'-cyclic-AMP phosphodiesterase 4B (Homo sapiens) (Q07343 whole entry, looked up): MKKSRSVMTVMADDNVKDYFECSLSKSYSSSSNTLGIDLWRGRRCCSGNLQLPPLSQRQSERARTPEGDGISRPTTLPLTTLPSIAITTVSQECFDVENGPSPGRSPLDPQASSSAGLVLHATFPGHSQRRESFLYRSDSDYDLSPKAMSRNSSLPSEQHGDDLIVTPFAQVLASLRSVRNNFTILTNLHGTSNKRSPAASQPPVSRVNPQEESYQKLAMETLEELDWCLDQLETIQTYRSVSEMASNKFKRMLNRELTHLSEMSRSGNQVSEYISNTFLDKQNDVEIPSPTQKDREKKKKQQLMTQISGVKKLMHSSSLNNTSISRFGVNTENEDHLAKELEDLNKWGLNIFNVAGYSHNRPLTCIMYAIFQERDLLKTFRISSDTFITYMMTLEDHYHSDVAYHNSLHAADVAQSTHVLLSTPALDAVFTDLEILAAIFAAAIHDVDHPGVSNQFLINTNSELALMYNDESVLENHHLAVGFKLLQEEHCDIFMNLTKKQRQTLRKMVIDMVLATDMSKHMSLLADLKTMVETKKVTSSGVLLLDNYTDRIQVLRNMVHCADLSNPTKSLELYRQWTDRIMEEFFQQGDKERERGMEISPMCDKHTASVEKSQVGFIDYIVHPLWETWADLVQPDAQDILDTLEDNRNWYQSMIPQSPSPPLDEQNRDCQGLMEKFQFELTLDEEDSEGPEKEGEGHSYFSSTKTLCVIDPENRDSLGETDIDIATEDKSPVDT
Chain of Cytochrome P450 2C19 (Homo sapiens) (P33261 whole entry, looked up): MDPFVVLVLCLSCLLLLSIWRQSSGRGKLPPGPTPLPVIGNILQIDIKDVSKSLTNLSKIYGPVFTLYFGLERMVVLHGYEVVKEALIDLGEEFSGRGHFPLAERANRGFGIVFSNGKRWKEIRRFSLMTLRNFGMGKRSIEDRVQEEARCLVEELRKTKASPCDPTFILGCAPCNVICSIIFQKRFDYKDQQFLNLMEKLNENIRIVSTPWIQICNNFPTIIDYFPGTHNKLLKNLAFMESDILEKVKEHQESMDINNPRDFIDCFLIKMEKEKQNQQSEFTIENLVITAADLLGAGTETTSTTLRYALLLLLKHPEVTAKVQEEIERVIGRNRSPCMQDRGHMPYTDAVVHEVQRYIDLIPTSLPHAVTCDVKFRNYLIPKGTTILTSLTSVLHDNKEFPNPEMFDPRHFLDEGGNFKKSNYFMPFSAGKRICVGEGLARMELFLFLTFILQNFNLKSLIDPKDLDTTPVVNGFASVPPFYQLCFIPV
Chain of Glucocorticoid receptor (Homo sapiens) (P04150 whole entry, looked up, the tested form may be a part): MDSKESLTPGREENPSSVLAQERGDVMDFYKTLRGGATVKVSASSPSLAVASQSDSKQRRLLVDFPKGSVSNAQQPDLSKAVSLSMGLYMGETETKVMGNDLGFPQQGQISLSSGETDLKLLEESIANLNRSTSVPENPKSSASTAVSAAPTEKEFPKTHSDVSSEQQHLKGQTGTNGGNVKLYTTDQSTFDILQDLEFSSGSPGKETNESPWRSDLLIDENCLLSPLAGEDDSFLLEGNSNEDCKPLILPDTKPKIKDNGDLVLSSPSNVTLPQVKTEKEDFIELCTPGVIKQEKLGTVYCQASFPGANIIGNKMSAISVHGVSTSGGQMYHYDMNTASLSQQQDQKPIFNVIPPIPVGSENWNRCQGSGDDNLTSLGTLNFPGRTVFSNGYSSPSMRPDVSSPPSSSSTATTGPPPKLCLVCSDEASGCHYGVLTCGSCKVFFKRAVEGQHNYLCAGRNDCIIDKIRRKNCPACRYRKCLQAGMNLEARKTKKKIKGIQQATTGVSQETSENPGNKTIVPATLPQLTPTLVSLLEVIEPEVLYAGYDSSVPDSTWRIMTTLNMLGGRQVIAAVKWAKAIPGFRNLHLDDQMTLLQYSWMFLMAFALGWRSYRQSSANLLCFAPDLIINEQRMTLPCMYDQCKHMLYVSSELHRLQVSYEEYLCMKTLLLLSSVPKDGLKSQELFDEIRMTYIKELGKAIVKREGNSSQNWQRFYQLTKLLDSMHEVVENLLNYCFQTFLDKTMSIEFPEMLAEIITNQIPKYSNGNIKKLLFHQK

`Cc1cc(Cn2cnc3c2C[C@@H](C(=O)O)N(C(=O)C(c2ccccc2)c2ccccc2)C3)ccc1N(C)C`: the results for the Potency in assay [1], in [2] and in assay [5] were > 46 µM, > 46 µM and 1.58 µM (active), respectively. Moreover, the Potency entry in assay [3], in assay [4], in assay [6], in assay [7], in assay [8] and in [9] was “inactive” in each case.

As for `CCCCC[C@H](O)/C=C/[C@H]1C=CC(=O)[C@@H]1C/C=C\CCCC(=O)O`, the Potency in assay [1] was > 20.6 µM. In addition, the activity change, negative = inhibition in assay [8] was 7.12% [at 6.83 µM]; in assay [9], -13.8% [at 3.88 µM].

`O=C(c1ccc2c(c1)OCO2)N1CCCCC1`: the Potency in assay [1] and in assay [2] was > 46 µM in each case. Also, the Potency entry in [3], in assay [4], in assay [6], in assay [7], in [8] and in assay [9] was “inactive” in each case.

Regarding `CCCCC#Cc1nc(NC)c2ncn([C@@H]3O[C@@H](CO)[C@H](O)[C@H]3O)c2n1`, the values for the Potency in assay [1], in assay [2] and in assay [10] were > 46 µM, > 46 µM and 0.631 µM (active), respectively. Besides, the Potency entry in assay [4], in assay [6], in assay [7], in assay [8] and in assay [9] was “inactive” throughout.

Regarding `C=CCN1CCN(c2nc3ccccc3nc2C#N)CC1`, the Potency in [11] was 0.1 µM (active); in assay [1], > 46 µM; in assay [2], > 46 µM; in assay [13] it was 1.26 µM (active). Besides, the Potency entry in assay [4], in [12], in assay [7], in [8] and in assay [9] was “inactive” throughout.

Consider `C[C@H](O)CO[C@H]1[C@H]2O[C@H]3[C@H](O)[C@@H](O)[C@@H](O[C@H]4[C@H](O)[C@@H](O)[C@@H](O[C@H]5[C@H](O)[C@@H](O)[C@@H](O[C@H]6[C@H](O)[C@@H](OC[C@H](C)O)[C@@H](O[C@H]7[C@H](O)[C@@H](OC[C@H](C)O)[C@@H](O[C@H]8[C@H](O)[C@@H](O)[C@@H](O[C@@H]([C@@H]1O)[C@@H](CO)O2)O[C@@H]8CO)O[C@@H]7CO)O[C@@H]6CO)O[C@@H]5CO)O[C@@H]4CO)O[C@@H]3CO`, for which the Potency in assay [1] and in assay [2] was > 46 µM each time. Further, the Potency entry in assay [3], in [6], in [7], in assay [8] and in [9] was “inactive” each time.

For the molecule `NCCCCNS(=O)(=O)c1ccc2c(Cl)cccc2c1`, the Potency in assay [1] was > 46 µM; in assay [2], > 46 µM; in assay [10], 2 µM (active); in [5], 0.0025 µM (active). The Potency entry in [3], in assay [12], in assay [6], in assay [7], in assay [8] and in assay [9] was “inactive” in each case.

Regarding `CCCn1c(=O)[nH]c2nc(-c3ccc(S(=O)(=O)O)cc3)[nH]c2c1=O`, the Potency result in assay [11], in assay [3], in assay [10], in assay [14], in assay [7] and in assay [8] was “inactive” each time. In [9], the Potency entry was “inactive”. In addition, the Potency in [2] is > 46 µM; in assay [13], 7.94 µM (active).

As to `c1cc2c(cc1C1CCCCC1)c1c3n2CCN[C@H]3CCC1`, the Potency in assay [11] was 15.8 µM (active); in assay [1] it was > 46 µM; in [2] it was > 46 µM. For the same molecule, the Potency result in assay [12], in assay [7], in [8] and in assay [9] was “inactive” throughout.

For the molecule `COc1ccc(-c2ccc(=N)n(CCCC(=O)O)n2)cc1`, the Potency in assay [1] was > 46 µM; in [2], > 46 µM; in assay [10] it was 3.16 µM (active); in [13], 3.98 µM (active); in assay [5], 0.158 µM (active). The Potency entry in assay [3], in assay [6], in [7], in [8] and in [9] was “inactive” throughout.
